# In the supplement of paper PMC6555819:
# Experiments:
# Assay in all cases: PBM binding z-score (relative to random genomic background probes); higher = stronger binding; sequences stand for … in GC…GCGATTGACAGCGTAGAATGAAGG
# [1] = tested on: FXR:RXRa (NR concentration 270 nM, RXRa partner concentration 90 nM)
# How it was run: (§1)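 Ligand-free nuclear receptor dimers were bound for 1 h to custom Agilent 4×180K protein-binding microarrays. Detection used antibodies against each partner (one per run). Binding z-scores rest on regression-normalized fluorescence, with random background probes as the reference.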
# [2] = tested on: LXRa:RXRa (NR concentration 270 nM, RXRa partner concentration 90 nM)
# How it was run: as §1
# [3] = tested on: LXRa homodimer (NR concentration 270 nM)
# How it was run: as §1
# [4] = tested on: LXRb:RXRa (NR concentration 270 nM, RXRa partner concentration 90 nM)
# How it was run: as §1
# [5] = tested on: LXRb homodimer (NR concentration 270 nM)
# How it was run: as §1
# [6] = tested on: PPARa:RXRa (NR concentration 270 nM, RXRa partner concentration 90 nM)
# How it was run: as §1
# [7] = tested on: PPARg:RXRa (NR concentration 180 nM, RXRa partner concentration 90 nM)
# How it was run: as §1
# [8] = tested on: PPARg:RXRa 270nM:90nM, anti-RXR (NR concentration 270 nM, RXRa partner concentration 90 nM)
# How it was run: as §1
# [9] = tested on: PPARg:RXRa 30nM:10nM, anti-RXR (NR concentration 30 nM, RXRa partner concentration 10 nM)
# How it was run: as §1
# [10] = tested on: PPARg:RXRa 90nM:30nM, anti-RXR (NR concentration 90 nM, RXRa partner concentration 30 nM)
# How it was run: as §1
# [11] = tested on: PPARg:RXRa DBDmut IVT, anti-RXR (DBD mutation: RXRa K156A/R161A, NR concentration 270 nM, RXRa partner concentration 90 nM)
# How it was run: as §1
# [12] = tested on: PPARg:RXRa IVT, anti-PPARg (NR concentration 270 nM, RXRa partner concentration 90 nM)
# How it was run: as §1
# [13] = tested on: PPARg DBDmut:RXRa IVT, anti-PPARg (DBD mutation: PPARg1 K132A/R137A, NR concentration 270 nM, RXRa partner concentration 90 nM)
# How it was run: as §1
# [14] = tested on: PPARg DBDmut IVT, anti-PPARg (DBD mutation: PPARg1 K132A/R137A, NR concentration 270 nM)
# How it was run: as §1
# [15] = tested on: PPARg homodimer (NR concentration 180 nM)
# How it was run: as §1
# [16] = tested on: PXR:RXRa (NR concentration 270 nM, RXRa partner concentration 90 nM)
# How it was run: as §1
# [17] = tested on: PXR homodimer (NR concentration 270 nM)
# How it was run: as §1
# [18] = tested on: RARa:RXR (NR concentration 270 nM, RXRa partner concentration 90 nM)
# How it was run: as §1
# [19] = tested on: RARa homodimer (NR concentration 270 nM)
# How it was run: as §1
# [20] = tested on: RARb:RXRa (NR concentration 270 nM, RXRa partner concentration 90 nM)
# How it was run: as §1
Sequence,PBM binding z-score [1],PBM binding z-score [2],PBM binding z-score [3],PBM binding z-score [4],PBM binding z-score [5],PBM binding z-score [6],PBM binding z-score [7],PBM binding z-score [8],PBM binding z-score [9],PBM binding z-score [10],PBM binding z-score [11],PBM binding z-score [12],PBM binding z-score [13],PBM binding z-score [14],PBM binding z-score [15],PBM binding z-score [16],PBM binding z-score [17],PBM binding z-score [18],PBM binding z-score [19],PBM binding z-score [20]
AATACAGGGTCACCAGGCCAGAGTAGGTACGAAT,7.09,5.86,0.943,4.55,0.722,6.07,8.01,6.75,3.76,5.35,3.62,5.06,1.5,0.986,2.07,4.02,0.26,5.4,0.737,4.53
CGTCCAAGGTCATAGGAGGTCAGTGATGACAGAT,7.57,7.22,5.1,5.96,1.02,5.77,5.63,5.82,2.23,4.02,3.37,4.38,0.469,0.243,3.94,6.6,3.48,5.69,2.24,5.32
ATATATAGGTTAGCTGGGGTCATTCAGACTAGGC,4.53,6.18,3.51,5.39,2.03,5.2,5.62,5.43,2.62,4.79,6.82,5.96,2.35,1.71,2.62,6.52,3.94,5.27,2.07,3.21
TTACCAAGGTGAGCTGAGGTCGTTGGTCCAACTC,1.55,1.34,-0.436,0.439,-1.02,1.67,-0.467,0.63,-0.5,0.00719,1.42,1.75,-0.48,-1.25,-0.363,4.68,0.529,1.63,-1.02,1.72
GCTCGGAGGACAAGGTCATAGCTTTGTCCGTAGA,4.1,3.71,0.47,2.77,-0.053,4.08,2.43,3.37,0.472,2.08,0.27,1.58,-0.805,-1.25,1.11,3.46,0.287,3.71,-0.351,3.79
TCTTGTAGTTCAATAGAGGTTAAGAAAGTGCGCT,2.33,5.37,2.45,3.06,0.28,2.28,-0.0212,1.83,2.94,2.06,1.53,0.937,0.563,1.1,1.14,4.2,1.73,2.4,0.814,2.22
CGAACTAGGTCAGAAAAGGACAGTGAAGGATGAT,1.84,0.723,-0.125,0.338,-0.514,2.87,4.64,4.06,1.43,3,6.88,7.14,2.3,1.47,1.15,1.17,-0.473,1.08,0.026,3.16
CCGAGTAGGATATGGGGCATTCAGGCAACGGTGA,-0.328,-0.279,-0.104,-0.307,-0.496,1.11,1.26,2.01,0.579,1.45,2.05,2.81,-0.179,-0.813,0.55,-0.236,-0.112,-0.0398,0.174,-0.0937
CATAAAGGGTCAGCTAGGCCAGAGTAGGGACGGC,5.38,3.9,0.537,2.74,0.607,4.71,4.17,3.83,1.06,2.82,1.58,2.9,0.703,0.0542,2.26,2.18,-0.269,3.32,0.796,4.9
CCGACTGGGGCAGAAAGGTTACCAAACCATCCGG,0.151,0.796,-0.38,1.02,-0.812,2.22,1.48,2.84,0.501,2.07,1.37,1.71,-0.76,-0.56,0.448,0.803,-0.532,1.58,-0.491,1.86
TCGAGTAGGTTACCAATGGGGCTTTCAGCTTTCT,-0.0439,0.131,-1.06,0.62,-0.632,0.836,-0.121,0.803,1.11,0.796,3.39,2.45,-0.964,0.0286,-0.411,-0.0679,-0.767,-0.0921,-1.47,0.762
ATACCAAGGTGATCGTGAGGTCGCTGATACTAAC,1.23,0.653,0.154,0.766,-0.474,1.15,0.701,0.558,-0.172,0.198,0.629,1.43,0.343,0.406,0.832,1.86,0.225,1.66,-0.0146,1.43
ACTATTAGTTGAGACGAGCGCAACCGATAGGTTG,-0.41,-0.534,-0.214,-0.638,-0.159,-0.642,0.477,-0.52,-0.422,-0.414,-0.504,-0.34,0.343,0.844,-0.155,-0.542,0.00515,-0.474,-0.207,-0.278
CAGCCTAGGTCAGGGCCAGAATAGGAGGAACGTT,1.68,0.905,-0.589,0.734,-1.02,2.04,1.06,0.725,-0.241,0.0702,1.51,1.55,-0.6,-1.51,0.276,0.146,-0.618,0.927,-0.25,3.49
GCTAGTTGGTCATTAAAAGGTCACACACCGGTCG,3.71,4.83,6.37,4.7,1.12,4.31,1.92,3.77,1.5,2.68,1.97,2.97,-0.134,0.443,4.31,5.25,1.39,6.14,1.98,4.4
TTACCAAGGTGAGATGAGGTCGTTGATCCAACTC,1.78,1.68,-0.0824,1.1,-0.44,2.03,0.772,1.32,0.775,1.01,1.15,2.16,-0.0123,0.496,0.827,5.21,0.58,2.44,0.0224,1.83
CCTAGTTGGTCAGGAGGTCATACACCGGATATGA,3.81,3.61,2.79,3.13,0.702,3.89,2.72,3.82,1.58,2.89,1.25,3.03,0.324,0.888,3.21,3.99,1.57,4.19,1.23,3.33
